Screening results: PubChem BioAssay, National Center for Advancing Translational Sciences (NCATS)
The list is not random: actives were taken first. Their share in the collection is about 2.1%.
Giardia killer = Small Molecules that selectively kill Giardia lamblia: qHTS; Giardia lamblia trophozoite viability; activity change, % at 7.66 µM, hits read low; 0.15% of 340,000 active; AID 540267, 2011; in the data active = activity change below about -80%; inconclusive = between about -30% and that limit;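 also: parasites exposed to compound for two days anaerobically before the ATP read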
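Trophozoite viability was measured as ATP-dependent luminescence, read 15-30 min after reagent addition. Before that, parasites at 100 cells/well were exposed to compounds for 48 h, anaerobically, at 37 deg C.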
B2AR arrestin = qHTS assay of beta-arrestin-biased ligands of beta2-adrenergic receptor. Beta-2 adrenergic receptor (Homo sapiens), P07550. beta-arrestin recruitment to beta2AR, cell-based reporter. Potency, µM (highest dose often 46.1 µM), most hits filed as activators. 0.02% of 330,000 active; also: nearly all actives have a fitted effect of over 65% in size
Target sequence (P07550 whole entry, looked up): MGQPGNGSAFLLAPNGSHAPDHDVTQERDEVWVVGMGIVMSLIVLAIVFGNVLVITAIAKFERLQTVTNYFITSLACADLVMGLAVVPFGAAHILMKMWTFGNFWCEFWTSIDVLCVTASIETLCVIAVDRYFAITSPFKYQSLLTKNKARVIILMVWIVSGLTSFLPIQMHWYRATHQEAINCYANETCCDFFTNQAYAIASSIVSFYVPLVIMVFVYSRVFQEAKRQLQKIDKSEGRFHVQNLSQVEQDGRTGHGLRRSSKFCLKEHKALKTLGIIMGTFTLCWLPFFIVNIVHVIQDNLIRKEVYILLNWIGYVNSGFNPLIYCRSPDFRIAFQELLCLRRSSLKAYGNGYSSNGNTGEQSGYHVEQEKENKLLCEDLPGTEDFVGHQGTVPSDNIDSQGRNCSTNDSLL
uPA generation = qHTS for Inhibitors of Cell Surface uPA Generation | cell surface uPA generation assay, qHTS | Potency, µM (series often up to 38.3 µM), hits mostly inhibitors | 0.31% of 330,000 active | AID 540303, 2011; active = well fitted inhibition curve with a large enough effect; inconclusive = small, poorly fitted or top-dose-only effect; inactive = no such curve, though single readings can be large or run the other way; tested in mouse RAW 264.7 cells; also: nearly all actives have a fitted effect of over 55% in size
ClpP mod = qHTS Assay for Activators of ClpP | purified B. subtilis ClpP, FRET peptide cleavage, 20 min | 1.9% of 340,000 active | Potency, µM (top dose mostly 57.5 µM); active = well fitted falling curve with a large enough effect; inconclusive = small, poorly fitted or top-dose-only effect; inactive = no such curve, though single readings can be large or run the other way; also: the source files actives as falling curves though it sought activators and does not explain the sign; nearly all actives have a fitted effect of over 65% in size
Target sequence (P80244 whole entry, looked up): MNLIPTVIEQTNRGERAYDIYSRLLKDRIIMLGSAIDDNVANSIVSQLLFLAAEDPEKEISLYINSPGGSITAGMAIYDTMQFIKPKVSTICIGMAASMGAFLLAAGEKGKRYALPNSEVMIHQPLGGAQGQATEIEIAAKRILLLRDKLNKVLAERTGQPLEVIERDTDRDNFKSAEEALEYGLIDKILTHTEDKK
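Buffer: 100 mM Tris/HCl pH8, 100 mM KCl, 0.05% low protease BSA, 2.5% glycerol, 0.01% Tween-20. ClpP 10 microg/mL final; 20 min RT; delta FRET normalized to ADEP and DMSO controls.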
p53 reactivator = qHTS assay for re-activators of p53 using a Luc reporter; 0.063% of 320,000 active; H1299 p53-A138V BP100-luciferase reporter, luminescence, 24 h; Potency, µM (doses to about 92.2 µM), actives largely listed as activators; also: nearly all actives have a fitted effect of over 45% in size
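p53-null H1299 cells stably carrying temperature-sensitive p53-A138V and a BP100-luciferase reporter were pinned with compounds (4-point, 1:5 series) and held 24 hrs at 37 deg C. Luminescence was read 10 min after detection reagent.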
Mito fusion act = qHTS Assay for Small Molecule Inhibitors of Mitochondrial Division or Activators of Mitochondrial Fusion; S. cerevisiae fusion-defective mutant growth rescue, CellTiterGlo 48 h; Potency, µM (highest dose often 46.1 µM), actives largely listed as activators; 0.23% of 320,000 active; AID 485298, 2010; also: nearly all actives have a fitted effect of over 45% in size
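Growth-rescue viability read-out: after 48 h at the non-permissive 37C in glycerol/ethanol YPEG, yeast mitochondrial fusion mutants are measured by CellTiterGlo luminescence; compounds (23 nl pinned per well) restoring growth score as division inhibitors or fusion activators.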
A number is an active result; i = inactive; ? = inconclusive; nt = no result shown; ! = not active in a repeat. Unless noted, calls follow the shape of the dose curve; as a rule, active = well fitted curve in the direction sought with a large enough effect; inconclusive = small, poorly fitted or top-dose-only effect, or another doubt; inactive = no such curve, though single readings can be large; an effect the other way counts as inactive or inconclusive.

SMILES	Giardia killer	B2AR arrestin	uPA generation	ClpP mod	p53 reactivator	Mito fusion act
COc1ccc2oc(-c3ccccc3)c(C(N)=O)c2c1	i	i	i	32µM	i	i
CCOC(=O)c1nn(-c2cccc(Cl)c2)c2nc(CC(C)C)c(C#N)c(=O)n12	i	i	i	i	i	i
CCCn1cnc2c(SCCc3ccccc3)nc(N)nc21	i	nt	i	i	nt	nt
O=C(CC(c1cccs1)N1Cc2ccccc2C1=O)Nc1ccccc1F (centres undefined)	nt	nt	nt	i	nt	nt
O=C(CSc1nc2ccccc2o1)Nc1nc(-c2ccccc2)cs1	i	i	i	?	?	16µM
OC(c1ccccc1)(c1nc(-c2ccc3ccccc3c2)cs1)C(F)(F)F (centres undefined)	nt	nt	nt	i	nt	nt
CCc1ccccc1NC(=O)Cn1ccn(-c2cc(C)cc(C)c2)c(=O)c1=O	nt	nt	nt	i	nt	nt
COc1ccccc1C(=O)Nc1cccc(C(=O)OCc2cc(=O)n3cc(C)sc3n2)c1	nt	nt	nt	i	nt	nt
CSc1nc2c(c(=O)[nH]1)C(c1cccs1)C1=C(CCCC1=O)N2 (centres undefined)	i	i	i	22µM	i	i
O=C(NN=C1CCCCCCC1)c1ccc(F)cc1	i	i	i	nt	i	i
Cc1cccc(C(=O)Nc2cc3nn(-c4ccc(C(C)C)cc4)nc3cc2C)c1	nt	nt	nt	10µM	nt	nt
N#Cc1c(N)nc2c(c1-c1ccc3c(c1)OCO3)CCc1ccccc1-2	i	i	i	?	i	?
COc1ccccc1-c1cnc2c(c1)C(=O)N([C@@H](C)CO)C[C@@H](C)[C@H](CN(C)C(=O)c1cccnc1)O2	nt	nt	nt	i	nt	nt
O=C(CSC1=NCCS1)N1CCOCC1	i	i	i	i	?	i
COc1ccc2oc(C(=O)OCC(=O)NC(C)c3ccccc3)c(C)c2c1 (centres undefined)	i	i	i	i	i	?
Cn1nc(-c2ccc(OCC(=O)Nc3cccc(C(F)(F)F)c3)cc2)c2ccccc2c1=O	nt	nt	nt	i	nt	nt
Cc1c(C(=O)NCc2cccc(F)c2)oc2c1-c1[nH]ncc1CC2	nt	nt	nt	28µM	nt	nt
CCC(=O)Nc1ccc(C(=O)Cn2ncc(Cl)c(Cl)c2=O)cc1	i	i	7.9µM	i	i	i
COCc1cc(C)nc2c1C(=O)NC(c1ccc(F)cc1)N2Cc1ccccc1 (centres undefined)	nt	nt	nt	i	nt	i
CNC[C@H](CC1CCCCC1)NC[C@H](CO)NCCc1cccc(C(F)(F)F)c1	i	i	7.94µM	i	i	i
Cc1cccc(NC(=O)c2ccc([N+](=O)[O-])o2)c1C	-97	i	i	i	i	i
COc1cccc(N2CC(NC(=O)CCCc3ccccc3)CC2=O)c1 (centres undefined)	nt	nt	nt	i	nt	nt
COCc1cc(C)n(CC(=O)NC(C)c2ccccc2)c(=O)c1C#N (centres undefined)	i	i	i	15.8µM	i	i
CCNC(=O)/C(C#N)=C/c1c(N2CCCCCC2)nc2c(C)cccn2c1=O	i	i	i	15.8µM	i	i
CCN(CC)S(=O)(=O)c1ccc(NC(=O)c2cc(-c3cccs3)nc3ccccc23)cc1	i	i	i	28µM	i	i
SMILES	Giardia killer	B2AR arrestin	uPA generation	ClpP mod	p53 reactivator	Mito fusion act
O=C1c2ccccc2C(=O)N1c1nc(-c2ccc(F)cc2)cs1	nt	nt	nt	i	nt	nt
COc1cccc(NC(=O)c2cn(C3CCCCC3)c(=O)c3c2c2ccccc2n3C)c1	nt	nt	nt	32µM	nt	nt
COc1ccc(CCNC(=O)c2ccc(Cn3c(=O)c4ccccc4n(Cc4ccc(F)cc4Cl)c3=O)cc2)cc1OC	nt	nt	nt	i	nt	nt
COc1cc(OC)cc(-c2cc3ccccc3c(=O)o2)c1	i	i	i	28.2µM	i	nt
COc1ccccc1C(=O)Nc1ccnn1C1CCN(Cc2cn(C)c3ccccc23)CC1	i	i	10µM	i	i	i
COc1ccc(C(=O)Oc2c(CN3CCOCC3)cc(Cl)c3cccnc23)cc1	i	?	i	i	i	i
CCOC(=O)c1cc(-c2ccc(C#N)cc2)nc2c1c(C)nn2CCC#N	i	i	i	?	i	i
O=C(NN=C1CCCCCC1)c1cccs1	i	i	i	i	39.8µM	i
Cc1ccc(S(=O)(=O)N(CC(=O)N/N=C/c2cccc3c2OCCO3)c2ccccc2F)cc1	i	i	i	22µM	i	i
COC(=O)C1=CNC=C(C(=O)OC)C1c1ccc(C(=O)OC)cc1	i	i	i	28µM	i	i
O=C(NCC1(c2ccccc2)CCCC1)C(=O)Nc1cccc(Br)c1	nt	nt	nt	i	nt	nt
Cc1nonc1C(=O)N/N=C/c1ccc(O)c(O)c1	i	i	i	28.2µM	?	i
CC(C)(C)OC(=O)[C@H](Cc1ccccc1)NC(=O)c1ncn2c1c(=O)[nH]c1ccc(Br)cc12	nt	nt	nt	7.9µM	nt	nt
O=[S+]([O-])([O-])c1ccc2c(c1)cc([S+](=O)([O-])[O-])c1nn(-c3ccc(/C=C/c4ccc(-n5nc6c([S+](=O)([O-])[O-])cc7cc([S+](=O)([O-])[O-])ccc7c6n5)cc4[S+](=O)([O-])[O-])c([S+](=O)([O-])[O-])c3)nc12	i	nt	nt	i	nt	nt
O=c1cc2c(nn1Cc1ccc(F)cc1)-c1ccccc1CC2	i	i	i	i	i	12.6µM
CSc1nc2c(c(-c3ccc(O)cc3)c1C#N)CCC2	i	i	i	i	i	i
CCS(=O)(=O)N1CCC(C(=O)Oc2ccccc2Br)CC1	i	i	i	28µM	nt	i
COc1ccc2nc(C)c3c(c2c1)OC(C)C3 (centres undefined)	i	i	i	?	i	i
CS(=O)(=O)N(Cc1ccc(C(=O)NN=C2CCCC2)cc1)c1ccccc1	i	i	i	i	i	i
Nc1ccc(O)cc1C(=O)OCC(=O)C12CC3CC(CC(C3)C1)C2	i	i	i	22.4µM	i	i
Cc1ccc(NC(=O)c2cnc(SCC(=O)N3CCOCC3)n(C)c2=O)cc1C	nt	nt	nt	i	nt	nt
CCOC(=O)c1c(NC(=O)Nc2ccc(F)cc2)sc(C(=O)N(C)C)c1C	nt	nt	nt	i	nt	nt
CCNC(=O)/C(C#N)=C/c1c(N2CCN(c3ccccc3)CC2)nc2c(C)cccn2c1=O	i	i	i	i	i	i
COc1cc(C=C(c2nc3ccccc3s2)c2nc3ccccc3s2)cc(OC)c1O	i	?	i	i	i	18µM
CCNC(=S)N(Cc1c(C)noc1C)c1ccccc1	i	i	i	i	i	i
SMILES	Giardia killer	B2AR arrestin	uPA generation	ClpP mod	p53 reactivator	Mito fusion act
CC(=O)ON(C(C)=O)c1ccc(/C=C2\C=Cc3ccccc32)cc1	nt	nt	nt	i	nt	nt
Cc1c(NC(=O)c2cccc(-c3cc4ccccc4oc3=O)c2)cccc1-c1nc2ncccc2o1	i	i	i	22.4µM	i	i
N#Cc1nc(-c2ccc(OCc3ccc(Cl)cc3)cc2)oc1N1CCC(C(N)=O)CC1	i	i	i	5.01µM!	i	i
COc1ccc(/C=C/c2nc3cc(-c4ccccc4)ccc3o2)cc1O	i	i	i	13µM	i	i
CCC(Oc1ccccc1F)C(=O)Nc1c(C(=O)c2ccccc2)oc2ccccc12 (centres undefined)	nt	nt	nt	i	nt	nt
Cc1ccc(S(=O)(=O)N2CCCC(c3nc4c(nnn4Cc4ccc(OC(F)(F)F)cc4)c(=O)[nH]3)C2)cc1 (centres undefined)	nt	nt	nt	i	nt	nt
COc1cc(OC)c2c(-c3cccc(-c4ccoc4)c3)cc(=O)oc2c1	i	i	10µM	i	i	nt
Cc1ccc(Nc2ncnc3ccccc23)cc1	i	i	i	nt	i	i
O=C(OCC(=O)N1CCCCC1)c1n[nH]c(=O)c2ccccc12	i	i	i	nt	i	i
Nc1c(C(=O)OCC2CCCO2)c2nc3ccccc3nc2n1C1CCCC1 (centres undefined)	i	i	i	25µM	i	i
O=C1CC(c2cc3c(cc2Br)OCO3)C2=C(CCCC2=O)N1 (centres undefined)	i	i	i	25µM	i	i
